Source: PubChem BioAssay
HepG2 tox-1 = qHTS for Inhibitors of TGF-b: Cytotox Counterscreen | Potency, µM (titrated, usually from 46.1 µM), for the others: at the top dose activity change, negative = cytotoxicity, actives largely listed as cytotoxic | 410,000 tested, 0.76% active | AID 588856, 2011 | HepG2 CAGA-GFP viability, ATP luminescence, 18 h
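HepG2 CAGA-GFP cells (1000/well, DMEM with 1% FBS) received compound, then TGF-beta at 500 pg/mL final, and were incubated 18 hours at 37 degrees C. Viability was read by CellTiter-Glo luminescence. Media-only wells were set as complete cell-killing and DMSO as no toxicity.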
TGFb inhibitor = qHTS for Inhibitors of TGF-b; HepG2 CAGA-GFP TGF-b/SMAD3 reporter, GFP fluorescence, 18 h; TGF-beta stimulated, 500 pg/mL final; Potency, µM (doses to about 46.1 µM), for the others: at the top dose activity, negative = inhibition, usual class: inhibitors; 410,000 tested, 1.2% active; AID 588855, 2011; also: % is scaled to controls: 0 for no effect and ±100 for the full control effect; nearly all actives have a fitted effect of over 65% in size
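HEPG2 CAGA-GFP cells (1000/well, DMEM with 1% FBS) were pre-incubated 2 h at 37 degrees C, given compound by pin tool, then stimulated with TGF-beta at 500 pg/mL final for 18 h before per-cell GFP fluorescence imaging.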
Apoferritin bind = qHTS Assay for Identification of Novel General Anesthetics; apoferritin/1-aminoanthracene competitive binding, fluorescence; 350,000 tested, 0.074% active; Potency, µM (series often up to 77.5 µM), inactives show at the top dose activity change, negative = displacement, usual class: inhibitors; also: % is scaled to controls: 0 for no effect and ±100 for the full control effect; nearly all actives have a fitted effect of over 20% in size
Target sequence (P02791 2-175 limits assumed): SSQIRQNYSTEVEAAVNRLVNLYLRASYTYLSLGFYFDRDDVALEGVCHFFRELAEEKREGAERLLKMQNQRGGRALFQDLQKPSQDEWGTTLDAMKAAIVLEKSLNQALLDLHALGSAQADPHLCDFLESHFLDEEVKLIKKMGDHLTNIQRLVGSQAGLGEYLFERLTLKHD
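Apoferritin-based anesthetic binding model; compound displacement of fluorescent 1-AMA measured as endpoint fluorescence after 10 minutes at room temperature, scaled to free-ligand and complex controls.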
ATXN viability = Viability Counterscreen for Primary qHTS for Inhibitors of ATXN expression. 400,000 tested, 0.49% active. S2 cells (HEK-293 line with an ATXN2-luciferase reporter) viability, CellTiter-Fluor protease fluorescence, 24 h. Potency, µM (titrated, usually from 56.7 µM), most hits filed as cytotoxic; also: nearly all actives have a fitted effect of over 40% in size
ATXN2 expr inh = Primary qHTS for Inhibitors of ATXN expression; HEK-293 ATXN2-luciferase reporter, luminescence, 24 h; Potency, µM (top dose mostly 57 µM), inactives show at the highest dose activity change, negative = inhibition, usual class: inhibitors; 360,000 tested, 0.72% active; also: % is scaled to controls: 0 for no effect and ±100 for the full control effect; nearly all actives have a fitted effect of over 55% in size
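ATXN2-luciferase reporter cells (luciferase flanked by upstream and downstream ATXN2 gene portions) were treated 24 h at 37 °C with compounds at up to 57 uM. SteadyGlo luminescence gave expression; GF-AFC fluorescence gave viability.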
TGFb confirm = qHTS for Inhibitors of TGF-b: Confirmation of Cherry Picks; shares compounds with TGFb inhibitor; HepG2 CAGA-GFP TGF-b reporter, GFP fluorescence, 18 h; cells stimulated with TGF-beta, 500 pg/mL; Potency, µM (top dose mostly 46.1 µM), for the others: at the top dose activity, negative = inhibition, most hits filed as inhibitors; 1,600 tested, 63% active; AID 720534, 2013; also: % is scaled to controls: 0 for no effect and ±100 for the full control effect; nearly all actives have a fitted effect of over 65% in size
HepG2 tox-2 = qHTS for Inhibitors of TGF-b: Cytotox Counterscreen for Cherry Picks; Potency, µM (highest dose often 46.1 µM), for the others: at the highest dose activity, negative = cytotoxicity, most hits filed as inhibitors; AID 720535, 2013; shares compounds with TGFb inhibitor; 1,600 tested, 27% active; HepG2 CAGA-GFP viability, ATP luminescence, 18 h; cells stimulated with TGF-beta, 500 pg/mL; also: % is scaled to controls: 0 for no effect and ±100 for the full control effect; nearly all actives have a fitted effect of over 70% in size
TGFb CCL64 inh = qHTS for Inhibitors of TGF-b: CCL64 Cells Orthogonal Assay for Cherry Picks; shares compounds with TGFb inhibitor; Potency, µM (doses to about 46.1 µM), for inactives: top-dose activity, negative = inhibition, hits mostly inhibitors; CCL64 CAGA-GFP reporter, TGF-b stimulated, GFP fluorescence, 18 h; AID 720536, 2013; 1,600 tested, 41% active; also: nearly all actives have a fitted effect of over 65% in size
TGFb COP inh = qHTS for Inhibitors of TGF-b: Hit Validation in HepG2 Cells using COP promoter; Potency, µM (titrated, usually from 46.1 µM), for the others: at the highest dose activity, negative = inhibition, hits mostly inhibitors; 1,600 tested, 3% active; shares compounds with TGFb inhibitor; HepG2 COP-GFP TGF-b reporter, GFP fluorescence, 18 h; cells stimulated by added recombinant TGF-beta; AID 720537, 2013; also: nearly all actives have a fitted effect of over 70% in size
* = called active by the depositor; [ ] = remark or other dose. Most compounds without a hit are left out; they make up all but 2.4% or so of the library. Calls follow the shape of the dose curve; as a rule, active = well fitted curve in the direction sought with a large enough effect; inconclusive = small, poorly fitted or top-dose-only effect, or another doubt; inactive = no such curve, though single readings can be large; an effect the other way counts as inactive or inconclusive. Potency is read from the fitted curve at half-maximal effect.

Results for Cc1ccc(S(=O)(=O)N[C@H]2COC(=O)[C@@H](Cc3ccccc3)NC(=O)[C@@H](C)COC(=O)C/C=C\[C@@H]2C)cc1 ?
Apoferritin bind: -11.9%[15.3 µM]

How did COc1cccc(/C=N/NC(=O)c2nc(-c3ccccc3)cc(-c3ccccc3)n2)c1O do in these assays?
HepG2 tox-1: -30.8%; TGFb inhibitor: -21.3%; Apoferritin bind: 6.3%; ATXN viability: inactive; ATXN2 expr inh: 10µM*

How did NC(Cc1ccc(F)cc1)c1csc(Nc2ccc(C(F)(F)F)cn2)n1 (stereo not given) do in these assays?
HepG2 tox-1: -111.1%; TGFb inhibitor: 10µM*; ATXN2 expr inh: inconclusive; TGFb confirm: inconclusive; HepG2 tox-2: inconclusive; TGFb CCL64 inh: inconclusive; TGFb COP inh: -26.6%

What do the screens show for `CCCC[C@H](NC(C)=O)C(=O)N[C@H]1CC(=O)NCCCC[C@@H](C(N)=O)NC(=O)[C@H](Cc2c[nH]c3ccccc23)NC(=O)[C@H](CCCN=C(N)N)NC(=O)[C@@H](Cc2ccccc2)NC(=O)[C@H](Cc2cnc[nH]2)NC1=O`?
Apoferritin bind: 5.0%

How did Cc1ccc(NC(=O)C(OC(=O)c2ccccc2Cl)c2ccccc2)cc1Cl (stereo not given) do in these assays?
HepG2 tox-1: -4.6%; TGFb inhibitor: 0.0%; Apoferritin bind: -4.9%; ATXN viability: inconclusive; ATXN2 expr inh: 0.3%

Results for COc1c(OC(C)=O)ccc(/C=C/c2ccc3cccc(OC)c3n2)c1[N+](=O)[O-] ?
HepG2 tox-1: -48.8%; TGFb inhibitor: -9.1%; Apoferritin bind: -17.8%; ATXN viability: inactive; ATXN2 expr inh: 7.8%

How did O=C(c1ccccc1)c1nn(-c2ccccc2)c(=O)cc1C(F)(F)F do in these assays?
HepG2 tox-1: 0.6%; TGFb inhibitor: 1.4%; Apoferritin bind: inconclusive; ATXN viability: inactive; ATXN2 expr inh: inconclusive

How did CC1=C(C(=O)N(C(C)C)C(C)C)CC(CC(=O)NC(c2ccccc2)c2ccccc2)C(=O)N1Cc1ccc(C(C)(C)C)cc1 (stereo not given) do in these assays?
HepG2 tox-1: 1.6%; TGFb inhibitor: 17.8µM*; ATXN viability: inactive; ATXN2 expr inh: inconclusive; TGFb confirm: 9.2µM*; HepG2 tox-2: -27.2%; TGFb CCL64 inh: inconclusive; TGFb COP inh: 9.0%

What do the screens show for `COc1cc(NC(=O)C2Cc3ccccc3CN2S(C)(=O)=O)cc(OC)c1` (stereo not given)?
HepG2 tox-1: 25.3%; TGFb inhibitor: 11.2µM*; Apoferritin bind: 6.5%; ATXN viability: inactive; ATXN2 expr inh: -27.4%; TGFb confirm: -20.7%; HepG2 tox-2: -6.5%; TGFb CCL64 inh: -21.0%; TGFb COP inh: 8.4%

Results for CC(C)Nc1nc(NCCOc2ccccc2Cl)c2sc(-c3ccccc3)cc2n1 ?
HepG2 tox-1: 14.1µM*; TGFb inhibitor: inconclusive; ATXN viability: inconclusive; ATXN2 expr inh: inconclusive

How did COc1ccc(CN2C[C@H]3CCCN3c3cc(Br)ccc3S2(=O)=O)cc1 do in these assays?
HepG2 tox-1: -20.5%; TGFb inhibitor: 10µM*; ATXN viability: inconclusive; ATXN2 expr inh: -6.8%; TGFb confirm: 8.2µM*; HepG2 tox-2: -2.5%; TGFb CCL64 inh: inconclusive; TGFb COP inh: -22.4%

How did CCCCn1c2c(c(=N)c3c1CCC3)CCC2 do in these assays?
HepG2 tox-1: 3.8%; TGFb inhibitor: inconclusive; Apoferritin bind: -11.9%; ATXN viability: inactive; ATXN2 expr inh: inconclusive

How did O=C1NC(Cc2ccc(O)cc2)c2nc3ccc(Cl)cc3c(=O)n2-c2cc3ccccc3cc21 (stereo not given) do in these assays?
HepG2 tox-1: 12.7%; TGFb inhibitor: 7.94µM*; ATXN viability: inconclusive; ATXN2 expr inh: inconclusive; TGFb confirm: 8.2µM*; HepG2 tox-2: inconclusive; TGFb CCL64 inh: 5.8µM*; TGFb COP inh: 45.3%

What do the screens show for `CC(=O)c1ccc(Nc2nc(N3CCOCC3)nc(N3CCOCC3)n2)cc1`?
HepG2 tox-1: -36.8%; TGFb inhibitor: 8.7%; Apoferritin bind: -0.8%; ATXN viability: inactive; ATXN2 expr inh: 20.8%

How did CC(C)C[C@H]1CNC(=S)N1CC1CCCN1C[C@H](CC(C)C)N1C[C@H](Cc2ccc(O)cc2)N(CC2CCCCC2)C1=S (stereo not given in full) do in these assays?
HepG2 tox-1: 11.2µM*; TGFb inhibitor: 10µM*; ATXN viability: inconclusive; ATXN2 expr inh: inconclusive; TGFb confirm: inconclusive; HepG2 tox-2: inconclusive; TGFb CCL64 inh: inconclusive; TGFb COP inh: inconclusive

Results for CC(=O)O[C@@H](C[C@@H](C)C1=C2C[C@H](O)C3[C@@]4(C)CCC(=O)C(C)(C)C4CC[C@]3(C)[C@@]2(C)CC1)[C@H]1OC1(C)C (stereo not given in full) ?
HepG2 tox-1: -24.4%; TGFb inhibitor: 11.2µM*; ATXN viability: 35.5µM*; ATXN2 expr inh: inconclusive; TGFb confirm: 13µM*; HepG2 tox-2: inconclusive; TGFb CCL64 inh: inconclusive; TGFb COP inh: 51.8%
